Experimental data as given in PubChem BioAssay (NCATS).
Results filed as inconclusive are left out. Unmarked numbers belong to inactive results. The call rests on the fitted dose curve; in most records, active means well fitted curve in the direction sought with a large enough effect; inconclusive means small, poorly fitted or top-dose-only effect, or another doubt; inactive means no such curve, though single readings can be large or run the other way.

Assay: KB-3-1 P-gp reporter qHTS against the NCATS DSHEA and TCM libraries (AID 1919975); further: 0% is about no effect
Conditions: KB-3-1 parental cells, CellTiter-Glo luminescence viability, 72 h; series mostly up to 26.1 µM; activity change, negative = inhibition: at the top concentration
Excerpt: Assay Development and Screening Technology Laboratory (ADST)
National Center for Advancing Translational Sciences (NCATS), Rockville, MD
National Institute of Health (NIH), Bethesda, Maryland
Dietary Supplements and Natural Products have minor oversight of their safety and efficacy. We assembled a collection of Dietary Supplements and Natural Products (DSNP) as well as Traditional Chinese Medicinal (TCM) Plant extracts, which were screened against an in vitro panel of assays, including a liver cytochrome p450 enzyme panel, CAR/PXR signaling pathways, and P-gp transporter assays, to assess their activity. This pipeline facilitated the interrogation of Natural Product-Drug Interaction (NaPDI) through prominent metabolizing pathways. In addition, we compared the activity profiles of the DSNP/TCM substances with those of an approved drug collection. Many of the approved drugs have well-annotated mechanisms of action (MOA) while the MOAs for most of the DSNP and TCM samples remain unknown. Based on the premise that compounds with similar activity profiles tend to share similar targets or MOA, we clustered the library activity profiles to identify overlap with the NCATS Pharmaceutical Collection to predict the MOAs of the DSNP/TCM substances. Overall, we highlight four significant bioactivity profiles (measured by p-values) as examples of this prediction. To assess broad cytotoxicity, we employed screening against a HepG2 cell line. In addition, transporter-mediated drug interactions are utilized in the characterization of DDIs using a P-glycoprotein (P-gp) assays. To profile potential P-gp activity, a differential cell viability was measured against two cell lines: a parental KB-3-1 human cervical adenocarcinoma cell line and the drug-resistant subline KB-8-5-11 that overexpresses P-gp.
To this end, we profiled both collections for potential CAR and/or PXR activity, employing a previously published 1536-well qHTS assay.
[1] Lee TD, et al. A High-Throughput Screen of a Library of Therapeutics Identifies Cytotoxic Substrates of P-glycoprotein. Mol Pharmacol. Nov 2019;96(5):629-640. doi:10.1124/mol.119.115964
PROTOCOL TABLE (as described by Inglese J, Shamu CE and Guy RK. 2007)
SEQUENCE No. (e.g., 1, 2, 3, etc.); PARAMETER (e.g., Cells, Incubation, Reagent, etc.); VALUE; DESCRIPTION.
1; Cells; 5 uL; KB-3-1 cells, white solid-bottom tissue treated Greiner plate.
2; Incubation; 4 hrs; 37C, 95% humidity, 5% CO2.
3; Compounds and control; 23 nL; Kalypsis pin tool (Wako USA) equipped with a 1536-well pin head to transfer to the assay plates.
4; Incubation; 72 hrs; 37C, 95% humidity, 5% CO2.
5; Reagent; 2.5 uL; CellTiter-Glo.
6; Centrifuge; 1000 RPM; 15 seconds.
7; Incubation; 30 min; room temperature.
8; Read; Luminescence; ViewLux plate reader.
NOTES (numbers refer to Sequence numbers above)
1. Cell line KB-3-1 and its colchicine-selected, P-gp-overexpressing subline KB-8-5-11 were maintained in DMEM (Thermofisher catalog #11965) with 10% FBS and 1% penicillin/streptomycin at 37C in 5% CO2. For the screen, assay medium was identical to culture medium. Briefly, 5 uL of cells at 1 x 10^5 cells/mL (500 cells/well) were dispensed into a 1536-well white solid-bottom tissue treated plate (Greiner Bio-One) using a Multidrop Combi dispenser.
2. Plates were incubated at 37C, 95% humidity, 5% CO2 for ~4 hours to allow for cell attachment.
3. Compounds and intraplate control (Bortezomib; final concentration range 228 pM - 7.5 uM) were transferred (16 nL) via pintool (Wako Automation), for a final concentration of 15.6 nM - 30.0 uM (most substances).
4. Plates were incubated for ~72 hours at 37C, 95% humidity, 5% CO2.
5. Plates were then dispensed with 2.5 uL of CellTiter-Glo.
6. The assay plates were centrifuged for 15 seconds at 1,000 RPM's.
7. The plates were incubated for 30-minute at room temperature.
8. Luminescence intensity was detected using a PerkinElmer ViewLux microplate reader.
[…]

Row | Compound | activity change, negative = inhibition
1 | COc1cc2c(cc1O)C[C@H]1c3c(cc(OC)c(O)c3-2)CCN1C | -10.6%
2 | COc1cc2c(cc1O)CC1NCCc3cc(OC)c(OC)c-2c31 (stereo not given) | -2.1%
3 | CCCCCCCCCCCCCCCCCCCC(=O)O | -3.07%
4 | N#CC(O[C@@H]1O[C@H](CO[C@@H]2O[C@H](CO)[C@@H](O)[C@H](O)[C@H]2O)[C@@H](O)[C@H](O)[C@H]1O)c1ccccc1 (stereo not given in full) | 5.43%
5 | CC[C@@H]1CN2CC[C@]3(C(=O)Nc4ccccc43)[C@@H]2C[C@@H]1/C(=C\OC)C(=O)OC | -19.9%
6 | COc1cc2c(cc1O)CC1c3c(cc(O)c(OC)c3-2)CCN1C (stereo not given) | -10.8%
7 | COC1=C[C@@]23CCN(C)[C@H](Cc4ccc(OC)c(O)c42)C3=CC1=O | 8.12%
8 | C=CCc1ccc2c(c1)OCO2 | -9.62%
9 | COC1=CC(=O)O[C@@H](/C=C/c2ccc3c(c2)OCO3)C1 | 0.529%
10 | O=S(=O)(O)O | -17.3% [at 44.5 µM]
11 | COC1=CC(=O)OC(CCc2ccccc2)C1 (stereo not given) | -10.9%
12 | C=C(C)[C@@H]1CCC(C)=C[C@H]1c1c(O)cc(CCCCC)cc1O | -18.9%
13 | COC(=O)C1=CO[C@@H](C)[C@@H]2CN3CC[C@@]4(C(=O)Nc5ccccc54)[C@@H]3CC12 (stereo not given in full) | -7.08%
14 | COc1ccc2c(c1O)-c1c(OC)c(OC)cc3c1[C@H](C2)N(C)CC3 | 6.74%
15 | C=C[C@H]1CN2CC[C@@]3(C(=O)Nc4ccccc43)[C@@H]2C[C@@H]1/C(=C\OC)C(=O)OC | -12.8%
